Source: PubChem
Casp7 inh: blocks human caspase-7 allosterically or competitively | P55210 | recombinant caspase-7, Ac-DEVD-AFC fluorescence rate | Potency, µM (titrated, usually from 57.5 µM), for the others: at the top dose activity change, negative = inhibition, actives largely listed as inhibitors | hit rate 0.02% among 75,000 | AID 889; active means well fitted inhibition curve with a large enough effect in the main read-out, with a control signal flat, not every such curve was filed as active; inconclusive means small, poorly fitted or top-dose-only effect, or a change in a side signal; further: % of control where 0% means no effect
Target sequence (P55210 24-198 limits assumed): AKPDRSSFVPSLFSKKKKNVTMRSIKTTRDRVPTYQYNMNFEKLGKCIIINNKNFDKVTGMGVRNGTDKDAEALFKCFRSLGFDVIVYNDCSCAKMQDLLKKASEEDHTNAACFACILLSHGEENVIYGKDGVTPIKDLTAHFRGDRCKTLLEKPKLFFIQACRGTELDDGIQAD
Target sequence (P55210 207-303 limits assumed): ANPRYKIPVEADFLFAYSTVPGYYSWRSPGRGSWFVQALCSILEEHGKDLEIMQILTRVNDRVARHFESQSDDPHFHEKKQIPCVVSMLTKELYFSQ
ALOX15 inhib: 15-hLO (ALOX15) enzyme inhibition | P16050 | purified 15hLO-1, xylenol orange hydroperoxide absorbance | Potency, µM (highest dose often 57.1 µM), without a hit: top-dose activity change, negative = inhibition, actives largely listed as inhibitors | hit rate 1.4% among 74,000 | AID 887; further: on the % scale 0 is the no-effect control and ±100 the full control effect; nearly all actives have a fitted effect of over 55% in size
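Readout: Fe(III)-xylenol orange absorbance, 573-to-405 nm ratio as reaction progress. Enzyme 40 nM purified human 15hLO-1, substrate 50 uM arachidonic acid, 6 min RT after 15 min compound preincubation; Hepes pH 7.5 buffer with Triton X-100.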
Tau filament bind: binds recombinant human tau filaments | P10636 | recombinant tau filaments, thioflavin S fluorescence, 15 h; filaments grown with octadecylsulfate alongside compound | Potency, µM (doses to about 57.1 µM), for the others: at the top dose activity change, negative = inhibition | hit rate 2% among 71,000 | AID 596;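 further: on the % scale 0 is the no-effect control and ±100 the full control effect; actives lower thioflavin S fluorescence by blocking filaments or displacing dye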
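Tau 2 uM in ThS buffer dispensed; compound added; 60 uM ODS added (finals 1 uM tau, 30 uM ODS); 15 h 37 C; fluor ex450/em510.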
Pol III holo inh: DNA polymerase III holoenzyme inhibition; reconstituted DNA polymerase III holoenzyme replication, biochemical; Potency, µM (doses to about 57.1 µM), for the others: at the highest dose activity change, negative = inhibition; hit rate 0.25% among 71,000; AID 603; further: on the % scale 0 is the no-effect control and ±100 the full control effect
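Reconstituted *E. coli* holoenzyme (0.35 nM Pol III, 1 nM beta, 154 nM SSB, 2 nM primase) was preincubated with compound for 15 min at RT. Synthesis on 1.4 nM ssM13Gori ran 35 min, then was stopped with PicoGreen/EDTA and read as dsDNA fluorescence.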
Caspase-1 inhib: caspase-1 (human) inhibition, allosteric or competitive. Caspase-1 enzyme, Ac-WEHD-AFC fluorogenic rate. Potency, µM (doses to about 57.5 µM), for the others: at the top dose activity change, negative = inhibition, actives largely listed as inhibitors. hit rate 0.03% among 75,000. AID 900;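 further: plate controls were vehicle for no effect and no substrate for full effect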
Target sequence (P29466 120-297 limits assumed): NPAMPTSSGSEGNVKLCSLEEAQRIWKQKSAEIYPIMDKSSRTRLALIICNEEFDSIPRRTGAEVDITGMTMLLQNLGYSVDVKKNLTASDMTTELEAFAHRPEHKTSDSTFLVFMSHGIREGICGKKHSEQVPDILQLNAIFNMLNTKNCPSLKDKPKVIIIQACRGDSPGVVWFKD
Target sequence (P29466 317-404 limits assumed): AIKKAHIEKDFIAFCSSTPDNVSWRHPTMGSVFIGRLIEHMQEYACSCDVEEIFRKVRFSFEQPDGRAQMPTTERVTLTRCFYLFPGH
An asterisk follows results filed as active; i = inactive; ? = inconclusive; . = not tested or not shown; ! = a repeat was not active; [ ] = dose if it differs, or a comment. Most compounds without a hit are left out; they make up all but 3.2% or so of the library. Unless noted, the call rests on the fitted dose curve; in most records, active means well fitted curve in the direction sought with a large enough effect; inconclusive means small, poorly fitted or top-dose-only effect, or another doubt; inactive means no such curve, though single readings can be large; an effect the other way counts as inactive or inconclusive. Potency means the concentration at half of the fitted maximal effect.

SMILES	Casp7 inh	ALOX15 inhib	Tau filament bind	Pol III holo inh	Caspase-1 inhib
CCCCN1C(=O)NC(=O)C2(Cc3c(nc4c(C)cccn4c3=O)N3CCc4ccccc4C32)C1=O (stereo not drawn)	-0.9%	5.9%	5.3%	2.7%	-0.9%
CN1C[C@H](C(=O)N[C@]2(C)O[C@@]3(O)[C@H]4CCCN4C(=O)[C@H](Cc4ccccc4)N3C2=O)C[C@H]2c3cccc4[nH]cc(c34)C[C@@H]21	-1.9%	12.6µM*	?	-1.4%	-0.4%
CC(=O)Oc1c2c(c(CC=C(C)C)c3c1C(=O)C1=CC4CC5C(C)(C)OC(C/C=C(\C)C(=O)O)(C4=O)[C@]15O3)OC(C)(CCC=C(C)C)C=C2 (stereo partly drawn)	?	?	.	.	-12.0%
CCC(=Nc1ccc(OC)cc1OC)c1c(O)n(C2CCCCC2)c(=O)[nH]c1=O	-12.6%	?	10µM*	3.4%	-7.1%
CC1=NN=C(c2ccc(N)cc2)c2cc3c(cc2C1)OCO3	-7.9%	-8.6%[25.6 µM]	31.6µM*!	-0.9%	-5.8%
CC(C)Br	1.3%	-2.4%	-14.4%	-2.2%	0.1%
ClCCCCl	-0.6%	3.5%	8.0%	0.0%	-1.8%
C(CCOCC1CO1)COCC1CO1 (stereo not drawn)	-0.1%	-3.6%	7.5%	1.0%	-2.0%
O=C(C[C@H](c1ccccc1)c1c(O)c2ccccc2oc1=O)c1ccccc1	-0.7%[11.5 µM]	19.6%[11.4 µM]	3.6%[11.4 µM]	-13.1%[11.4 µM]	0.0%[11.5 µM]
O=c1cccc2n1C[C@@H]1C[C@H]2CN2CCCC[C@H]12	.	.	31.6µM*	-2.2%	.
CCCCC(CC)COC(=O)c1ccc(C(=O)OCC(CC)CCCC)c(C(=O)OCC(CC)CCCC)c1 (stereo not drawn)	4.8%	2.8%	-1.6%	3.6%	-0.5%
CCC(=NCc1ccco1)c1c(O)n(C2CCCCC2)c(=O)[nH]c1=O	-6.4%	?	-10.1%	-3.5%	-2.7%
CCCCC/C=C\C/C=C\C/C=C\C/C=C\CCCC(=O)Nc1ccc(O)cc1	-6.2%	0.251µM*	31.6µM*	-9.1%	-5.4%
O[N+]1=CC=CCC1=S.On1ccccc1=S.[Zn]	-9.0%	2.51µM*	.	.	-4.7%
CCCCN1C(=O)NC(=O)C2(Cc3c(nc4ccccn4c3=O)N3CCc4ccccc4C32)C1=O (stereo not drawn)	-3.4%	20µM*	20.7%	1.5%	-4.8%
c1ccc(-c2ccccc2)cc1	1.4%	-1.2%	19.9%	-1.4%	-2.7%
COc1cccc2c1C(=O)c1c(O)c3c(c(O)c1C2=O)C[C@](O)(/C(C)=N\O)C[C@@H]3O[C@H]1C[C@H](N)[C@@H](O)[C@H](C)O1	-4.3%[11.5 µM]	9.6%[11.4 µM]	1.58µM*	1µM*	-0.8%[11.5 µM]
FC(F)(F)c1nc2ccc(SSc3ccc4nc(C(F)(F)F)[nH]c4c3)cc2[nH]1	-1.7%[11.5 µM]	?	2.3%[11.4 µM]	-5.3%[11.4 µM]	0.3%[11.5 µM]
CCCCCCCCc1ccc(O)cc1	-8.7%	-14.7%	-3.0%	-6.2%	.
CN1C[C@H](C(=O)N[C@]2(C)O[C@@]3(O)[C@@H]4CCCN4C(=O)[C@H](Cc4ccccc4)N3C2=O)C=C2c3cccc4[nH]cc(c34)C[C@H]21	?	2.51µM*	i	9.8%	.
CC(C)(OO)c1ccccc1	-1.0%	0.126µM*	-2.8%	5.1%	-2.0%
CCCCC/C=C\C/C=C\C/C=C\C/C=C\CCCC(=O)NCC(=O)O	-10.0%	2.51µM*	31.9%	-1.0%	-2.9%
CC(=O)N1C[C@@H]2C[C@H](C1)c1cccc(=O)n1C2	.	.	-26.2%	-3.5%	.
c1ccc(Nc2ccc(Nc3ccccc3)cc2)cc1	-6.4%	3.98µM*	12.6µM*	-5.2%	-1.7%
N#CC1=C(N)Oc2n[nH]c(-c3cccs3)c2C1c1ccsc1 (stereo not drawn)	-0.1%	3.98µM*	12.9%	-17.2%	-4.0%
SMILES	Casp7 inh	ALOX15 inhib	Tau filament bind	Pol III holo inh	Caspase-1 inhib
COc1ccc2[nH]c3c(c2c1)CCN=C3C	-25.2%[25.7 µM]	?	2.51µM*	-9.3%[25.6 µM]	?
COC(=O)[C@]1(C)CC[C@@]2(C)CC[C@@]3(C)C4=CC=C5C(=CC(=O)C(O)=C5C)[C@@]4(C)CC[C@@]3(C)C2C1 (stereo partly drawn)	-3.2%	2µM*	.	.	2.1%
Cc1cc(O)c2c(c1)C(=O)c1cc(O)cc(O)c1C2=O	2.2%	?	2.51µM*	-16.7%	-3.4%
CC[C@@H]1CN2CCc3cc(OC)c(OC)cc3[C@@H]2C[C@@H]1C[C@H]1NCCc2cc(OC)c(OC)cc21	2.7%	1.4%[25.6 µM]	.	.	0.9%
[Cl][In]([Cl])[Cl]	-0.3%	?	4.5%	31.6µM*	-4.9%
C[C@@H]1O[C@H](O[C@H]2C[C@@H](O)[C@]3(CO)[C@H]4[C@H](O)C[C@]5(C)[C@@H](C6=CC(=O)OC6)CC[C@@]5(O)[C@H]4CC[C@]3(O)C2)[C@@H](O)[C@H](O)[C@H]1O	.	.	?	-2.9%	.
CC(C)[C@@]1(NC(=O)[C@@H]2C[C@H]3c4cccc5[nH]cc(c45)C[C@@H]3N(C)C2)O[C@@]2(O)[C@H]3CCCN3C(=O)[C@H](Cc3ccccc3)N2C1=O	-0.9%	?	?	1.6%	-6.8%
C=CCN1CC[C@]23c4c5ccc(O)c4O[C@@H]2/C(=N/NC(=O)c2ccccc2)CC[C@@]3(O)[C@H]1C5	0.0%	-4.7%	-4.1%	-11.8%	1.6%
COc1ccc2c(c1)CCC1[C@@H]2CCC2(C)[C@@H](NCCCCCCN3C(=O)C=CC3=O)CC[C@@H]12 (stereo partly drawn)	1.1%	12.6µM*	?	-4.1%	1.8%
